# Experimental data published in PubChem BioAssay AID435019 (Southern Research Specialized Biocontainment Screening …, 2010).
# Out of some 2,300 compounds screened, about 1,200 (52%) were called active. So high a share suggests a set chosen from earlier hits. This is one part of the list. Measured potencies and affinities stand elsewhere. A number with no mark means an inactive call. No rule for the calls is given here.
# Experiment: mammalian cell cytotoxicity, dose response, cytotoxicity control for M. tuberculosis inhibitor project (AID 435019);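 also: 0% = background wells and 100% = vehicle-treated cells; lower values mean fewer viable cells so more cytotoxicity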
# Settings: cytotoxicity counter-screen; series mostly up to 40 µM; viability: at the top concentration
row,Structure (SMILES),viability [%]
1,C=CCc1cccc(CNc2cnc3ccccc3c2)c1O,88.8
2,Cc1cc(-c2cc(-c3ccccc3)on2)nc(NC2CCCC2)n1,85.9
3,Cc1ccsc1/C=N/Nc1ccc(F)cc1F,95.7
4,CC(C)(C)c1nc2sc3c(c2c(=O)o1)CCCC3,93.7
5,Cc1ccc(CNC(=O)c2sc3nc4c(c(C(F)(F)F)c3c2N)CCC4)cc1,94.3
6,COc1ccc(C(=O)C2CCCN(C3CSCCSC3)C2)c(C)c1 (stereo unspecified),83.2
7,CN1C(=O)c2cccc3c(Br)ccc(c23)C1=O,97.7
8,CN(Cc1ccc(Br)cc1)C(=O)CCN1C(=O)c2cccc([N+](=O)[O-])c2C1=O,86.3
9,O=C(Nc1ccc(Cl)cc1)N(C1=NCCC1)c1ccc(OC(F)F)cc1,82.3
10,O=C(c1ccco1)N1CCN(C(=O)C2CC(c3ccc(Cl)c(Cl)c3)=NO2)CC1 (stereo unspecified),84.7
11,c1ccc(-c2nc(N3CCCC3)nc3ccccc23)cc1,92.6
12,O=c1cc2[nH]c3ccccc3c(=O)n2nc1-c1ccccc1,98.3
13,CCOC(=O)N/N=C(/C)c1ccc([N+](=O)[O-])o1,84.4
14,CN1/C(=C\C(=O)COC(=O)c2ccc([N+](=O)[O-])o2)C(C)(C)c2ccccc21,98.5
15,CCOc1cc(C2NN=C(c3ccc(C)cc3)S2)ccc1O (stereo unspecified),82
16,N#C/C(=C1\CCCN1)c1nc(-c2ccccc2)cs1,82
17,O=C(Nc1ccc(-n2cccc2)cc1)C1CC1,92.5
18,Cc1ccc(NC(=O)C2C3/C=C\CCCCC32)cc1C (stereo unspecified),96.5
19,Cc1ccc(S(=O)(=O)NCc2ccc(C(=O)NCCCN3CCC(Cc4ccccc4)CC3)cc2)cc1,94.2
20,COc1cccc(-n2nnc3c(=O)n(CC(=O)N4CCC(Cc5ccccc5)CC4)cnc32)c1,80.7
21,CCCCCCSc1nsc(NC(=O)CC(C)C)n1,85
22,Cc1c(OCc2ccccc2)c(=O)ccn1Cc1ccc(Cl)cc1,87.7
23,CC(=O)N1C(Nc2ccc(Cl)cc2)CCN1c1ccccc1 (stereo unspecified),102
24,Nc1ccc2c(c1)oc1ccccc12,87.4

row,Structure (SMILES),viability [%]
1,Cc1ccc(-n2[nH]c(C)c(C=Nc3ccc(S(=O)(=O)Nc4nccs4)cc3)c2=O)c(C)c1,88.1
2,Cc1ccccc1C(=O)Nc1ccc(N(C)C)c2ccccc12,95.2
3,N/C(=N\OC(=O)Nc1ccc(Cl)c(Cl)c1)c1ncc(C(F)(F)F)cc1Cl,92.2
4,CC(C)C(=O)N1CCC2(CC1)Oc1ccc(Cl)cc1C(=O)C21CC(c2ccccc2)=NO1 (stereo unspecified),83.4
5,COc1ccc(C(=O)OCC(=O)c2ccc(Br)s2)c(OC)c1,94.2
6,CCOC(=O)C1CCCc2c1[nH]c1c(C(N)=O)cccc21 (stereo unspecified),92.2
7,O=C(OCc1ccccc1F)c1cnc(Cl)c(Cl)c1,94.4
8,O=C(OCc1ccc([N+](=O)[O-])cc1)c1cc2ccccc2oc1=O,103
9,COc1ccccc1C1=NOC(COC(=O)c2ccc([N+](=O)[O-])cc2)C1 (stereo unspecified),97.8
10,CCCCS/C(N)=N/N=C/c1cc(C)ccc1O,85.3
11,Nc1ccc(Oc2ccc(F)cc2)nc1,100
12,CCOC(=O)c1cc(-c2cccc([N+](=O)[O-])c2)on1,96.6
13,CNC(=S)Nc1ccc(N2CCN(c3ccc(C(F)(F)F)cn3)CC2)nc1,92.3
14,CCCCCCC#Cc1ccc2c(c1)COc1c3ccccc3nn1-2,83.6
15,O=C(NC1CCCCCC1)c1ccccc1-c1ccccc1,83.2
16,COc1cc(N)c(Cl)cc1C(=O)N[C@H]1CCN(CCCOc2ccc(F)cc2)C[C@H]1OC,95
17,N#CC(C(=O)Nc1ccccc1)=C1Nc2ccccc2N1,80.9
18,Cc1ccccc1C(=O)Nc1ccccc1C(=O)NCC(C)C,90.5
19,CSc1nc2nc3c(c(=O)n2[nH]1)CCCC3,96.8
20,c1ccc(CCNc2ncnc3c2cnn3-c2ccccc2)cc1,84.7
21,CCSc1ncc(/C=N/Nc2ccccc2)n1C,84.5
22,CN1/C(=C\C(=O)C[n+]2ccc(C(=O)c3ccccc3)cc2)C(C)(C)c2ccccc21,96.7
23,CCOC(=O)c1ccc2c(c1)C(=O)N(C1CCCCC1)C2=O,92.8
24,CCCN(CC1CC1)C(=O)COC(=O)c1ccc2c(c1)C(=O)N(c1ccc(OCC)cc1)C2=O,94.9

row,Structure (SMILES),viability [%]
1,CN(C)C=Nc1ccc2nn(-c3ccccc3)nc2c1,93.2
2,COC(=O)CSc1[nH]c2ccc(Br)cc2c1[N+](=O)[O-],93.3
3,CCOC(=O)c1csc(-c2snnc2C)n1,95.6
4,O=C(COC(=O)C1CC2CCCC(C1)C2=O)NNC(=O)c1ccccc1F (stereo unspecified),101
5,Cn1nnc(NC(=S)NC(=O)c2ccc(-c3ccc(Br)cc3)o2)n1,92.3
6,NC(=S)NNc1ccc(Cl)c(Cl)c1,96.9
7,Nc1ccc(C(=O)OCCCc2nc3cc4ccccc4cc3[nH]2)cc1,90.5
8,CS(=O)(=O)c1ncc(Cl)c(C(=O)Nc2ccc(OC(F)F)cc2)n1,87.7
9,COCCOC(=O)c1ccc(NC(=O)COc2ccc([N+](=O)[O-])cc2)cc1,101
10,CC1CCN(C(=O)C2CCN(c3nnc(-n4cccc4)s3)CC2)CC1,86.7
11,COCc1nnc(NC(=O)C2CC(=O)N(c3ccc(C)c(Cl)c3)C2)s1 (stereo unspecified),87.4
12,COc1ccc2c(c1)[C@@H]1[C@H](CO2)[C@H](c2ccccc2)[C@]2(C)C(=O)Nc3ccc(C)cc3C(=O)N12,84.9
13,CCC(=O)c1coc2ccc(O)cc12,102
14,CCCCc1ccc(NC=C2C(=O)OC3(CCCCC3)OC2=O)cc1,97.2
15,C#CCOC(=O)/C(=C/C=C/c1ccccc1)NC(=O)c1ccccc1,92.6
16,Cc1ccc(C(=O)N/C(=C/c2ccco2)C(=O)OCN2C(=O)c3ccccc3C2=O)cc1,96.3
17,O=C(OCn1nnc2ccccc2c1=O)C1CCCCC1,93.7
18,CN1[C@@H]2CC[C@H]1CC(OC(=O)[C@H](CO)c1ccccc1)C2 (stereo partly specified),96.7
19,CC(=O)c1cccc(NC(=S)NC2CCCCCCC2)c1,95.3
20,Cc1[nH]nc2nc3c(c(OC(=O)c4ccccc4)c12)c(=O)n(C)c(=O)n3C,98.9
21,Cc1cc(/C=C(/C#N)c2cccc(F)c2)c(C)n1-c1cccnc1,82.3
22,N#Cc1cccc(NC(=O)N2CCC(c3nc4c(nnn4Cc4cccc(Cl)c4)c(=O)[nH]3)CC2)c1,92.3
23,CCOC(=O)c1ccc(Oc2nc(NC(C)(C)C)nc(N(C)C)n2)cc1,80.1
